Screens as filed in PubChem BioAssay.
TRPM1 prom inh = inhibitors of MITF-driven TRPM1 promoter in melanoma cells. SK-MEL-5 TRPM1 promoter luciferase, 24 h. inhibition, % at 12.5 µM. 330,000 tested, 0.83% active. AID 488899;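 active = mean inhibition across replicates of 60% or more, whatever share of single replicates reaches that level; inconclusive = some that reach 60%, reason not given; inactive = mean inhibition across replicates below 60%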
TWEAK-Fn14 inh = blocks TWEAK-Fn14 interaction in a reporter cell assay. TWEAK-stimulated Fn14 reporter cells, luciferase luminescence, 8 h. inhibition, % at 10 µM. 360,000 tested, 2% active. AID 1159606; in the data active = inhibition above about 50%
TROY NFkB inh = inhibitors of TROY-dependent NF-kB signaling. Q293 LMP1-TROYcd NF-kB luciferase reporter, 4 h. inhibition, % at 10 µM. 360,000 tested, 0.98% active;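 active = compounds whose plate-normalised and pattern-corrected inhibition of the luciferase reporter signal at the single screening dose is 50% or more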
Peg3 prom inh = reduces Peg3 promoter-driven luciferase expression in HeLa | HeLa PEG-Prom luciferase reporter, luminescence, overnight | inhibition, % at 20 µM | 360,000 tested, 1.7% active;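 active = inhibition of at least 50% at 20 µM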
LMP1 NFkB inh = reduces LMP1-driven NF-kappaB luciferase signal; LMP1-induced NF-kappaB luciferase reporter cells, luminescence; inhibition, % at 12.5 µM; 350,000 tested, 0.69% active; in the data active = inhibition above about 41%; inconclusive = no clear call, values can overlap the other calls;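 note: 0% = neutral control wells and 100% = reference inhibitor control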
Shn3 inh set2 = inhibitors of Schnurri-3 3'UTR reporter in osteoblasts; Clone20 osteoblast Shn3 3'UTR firefly luciferase, 24 h; inhibition, % at 12.5 µM; 360,000 tested, 0.52% active;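 active = mean inhibition of at least 75% with every replicate also reaching 75%; inconclusive = mean inhibition at least 75% but some replicate below; inactive = mean inhibition below 75%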;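 note: 0% = median of neutral control wells and 100% = pilot-screen positive control compound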
* marks the source's active call; other numbers are inactive results; u = inconclusive; x = not tested or not shown. Most compounds without a hit are left out; they make up all but 4.1% or so of the library.

SMILES	TRPM1 prom inh	TWEAK-Fn14 inh	TROY NFkB inh	Peg3 prom inh	LMP1 NFkB inh	Shn3 inh set2
CC(=O)Nc1ccc(C(=O)OCc2ccc(Cl)c(Cl)c2)cc1	-24	94*	86*	-5	-24	-50
CC(C)CC1C(=O)N(Cc2cn(Cc3ccco3)nn2)CCS(=O)(=O)N1Cc1ccc(-c2ccc(Cl)cc2)cc1 (centres undefined)	x	6	0	42	9	13
Nc1nnc(SCC(=O)Nc2cccc(S(=O)(=O)N3CCCCC3)c2)s1	1	13	0	4	-5	1
Cc1cc(Cl)c2oc(C(=O)N(C)CCc3cnn(C)c3)c(C)c2c1	5	-9	-8	-6	6	-4
c1ccc(CCNc2ccnc3cc4ccccc4cc23)cc1	103*	-16	12	106*	-60	94*
O=[N+]([O-])CC(c1ccc(F)cc1)c1c[nH]c2ccccc12 (centres undefined)	17	27	4	55*	3	-7
CC(NC(=O)C1CCN(S(=O)(=O)c2cccc3nonc23)CC1)c1ccccc1 (centres undefined)	13	45	8	2	-2	2
CCOC(=O)c1ccc(NC(=O)COc2ccc(CNCCO)cc2OCC)cc1	-5	40	16	-7	-7	2
COc1ccc(-c2cc(=O)oc3cc(OC(=O)C4CCCCC4)c(Cl)cc23)cc1	-2	84*	58*	16	34	20
Cc1ccc(C(=O)NNC(=O)c2ccc(S(=O)(=O)N3CCCCC3)cc2)cc1	-3	7	-10	5	-1	12
CN(C)S(=O)(=O)c1cccc(C(=O)OCC(=O)c2c(N)n(C)c(=O)n(C)c2=O)c1	6	0	10	9	0	-1
COc1ccc(NC(=O)c2ccc3nccnc3c2)cc1	-64	34	x	-243	-25	-53
CCc1ccc(OCC(=O)NC(NC(=S)Nc2ccccc2)C(Cl)(Cl)Cl)cc1 (centres undefined)	26	74*	53*	46	6	67
Cc1nn(-c2ccccc2)c(Cl)c1C1C(C#N)=C(N)Oc2n[nH]c(C)c21 (centres undefined)	7	0	-11	47	53*	-42
C=C(C)[C@@H]1CCC2(C(=O)O)CC[C@]3(C)[C@H](CC[C@@H]4[C@@]5(C)CCC(=O)C(C)(C)[C@@H]5CC[C@]43C)[C@@H]12 (some centres undefined)	10	51*	-4	8	49*	-18
Cc1ccc(CNC(=O)CN(Cc2ccccc2)S(C)(=O)=O)cc1	7	9	5	7	0	8
O=C1/C(=C/c2ccc(O)cc2)COc2ccccc21	-34	66*	15	-95	-1	-27
O=C(Nc1ccccc1)C1CCN(C(=O)c2ccco2)CC1	2	43	-15	7	-6	-6
Cc1cc(C(=O)CCl)c(C)n1-c1cccc([N+](=O)[O-])c1	41	2	6	105*	11	26
CCCCNC1C(CC)C(CCC)C(C#N)(C#N)C1(C#N)C#N (centres undefined)	37	56*	17	27	24	16
NCC(c1ccc(Cl)cc1Cl)c1c[nH]c2ccccc12 (centres undefined)	17	-15	9	96*	1	-1
COc1ccc(C)c2sc(=NC(=O)c3ccc(C(C)=O)cc3)n(C)c12	-76	40	51*	-182	-31	-42
Cc1ccc(S(=O)(=O)NC(CC(C)C)C(=O)NCc2ccco2)cc1 (centres undefined)	-3	-14	-19	-6	-5	7
CCN(CC(=O)Nc1ccc2c(c1)OCCO2)C(=O)CN1C(=O)NC(C)(c2ccc(C)cc2)C1=O (centres undefined)	-5	5	12	14	-2	8
COc1ccc(N(Cc2cc(=O)[nH]c3ccccc23)C(=O)CCl)cc1	85*	41	9	80*	2	8
SMILES	TRPM1 prom inh	TWEAK-Fn14 inh	TROY NFkB inh	Peg3 prom inh	LMP1 NFkB inh	Shn3 inh set2
COc1cc(CCNC2=CC(=O)c3ncccc3C2=O)ccc1O	113*	10	1	27	0	21
COc1ccc(Nc2ncc(C(=O)N3CCN(Cc4ccccc4)CC3)c3ccccc23)cc1	20	96*	21	46	7	10
CN(Cc1ccccc1)C(=O)C1CCCN(Cc2cccc(Cl)c2)C1 (centres undefined)	-1	-3	11	6	-3	7
COc1cccc(NC(=O)NCc2c(-c3ccccc3)noc2C)c1	12	-7	-25	15	-1	63
CCOc1ccc(C(=O)Nc2ccccc2-c2ccccc2)cc1Cl	-9	-17	15	-21	3	22
CCCCCSc1nc2c(c(=O)[nH]c(=O)n2C)n1CC	-12	-7	-2	-10	82*	-2
N#CC1C=Cc2ccccc2N1C(=O)c1ccccc1 (centres undefined)	2	7	-12	9	-2	0
CCOC(=O)N1CCC(=NNC(=O)COc2ccc(OC)cc2)CC1	-3	96*	-8	-16	3	-5
CC(C)(C)c1ccc(C(=O)O)c(C(=O)c2ccccc2)c1	0	20	-6	5	2	-8
CCOC(=O)c1cc([N+](=O)[O-])cc([N+](=O)[O-])c1Sc1ncnc2nc[nH]c12	107*	0	-13	98*	-5	96*
O=[N+]([O-])c1cc2no[n+]([O-])c2cc1N1CCCCC1	80*	16	-2	99*	-76	-23
O=C(Nc1ccc(Br)cc1)c1cccc(-n2cnnn2)c1	-7	-35	-29	-63	8	-5
COc1ccc2[nH]c(=O)c(CN(CC3CCCO3)C(=O)Nc3ccc(F)cc3)cc2c1 (centres undefined)	14	22	3	77*	2	50
Nc1ccccc1SC(CC(=O)c1ccccc1)c1ccccc1 (centres undefined)	x	1	-47	-91	-21	-9
CCOC(=O)C1=C(c2ccccc2)NC(=O)NC1c1ccc(O)c(OCC)c1 (centres undefined)	-1	-12	6	13	8	-17
CN(C)c1ccc(C=c2c3ccccc3n3c2cc(-c2ccc(Cl)cc2)[n+]3C)cc1	97*	54*	62*	61*	22	u
Cc1ccc(S(=O)(=O)N2CCN(c3ncnc4sccc34)CC2)cc1C	44	33	16	32	18	88*
COc1cccc(NC(=O)[C@@H]2CCCN2C(=O)C2CCN(S(=O)(=O)c3ccc(C)cc3)CC2)c1	-4	28	8	11	3	29
Fc1cccc(Cl)c1CSc1ncn[nH]1	-13	-11	78*	1	-6	-13
CCOC(=O)C1=C(CC)Nc2ccccc2N=C1NC(=O)c1oc2ccccc2c1C	23	25	25	64*	-4	57
Nc1ccc(Oc2ccccc2F)nc1	-5	-11	16	-2	5	x
O=c1[nH]c(C2CCCN(S(=O)(=O)c3cccc(Cl)c3)C2)nc2c1nnn2Cc1ccc2c(c1)OCCO2 (centres undefined)	-15	-2	34	51*	-1	-3
